Results reported in PubChem BioAssay (NCATS).
Records with an inconclusive call do not appear. Where a call stands in place of a potency, no number is given. Activity calls are given as the source filed them. Calls come from the whole dose curve; as a rule, active = well fitted cell-killing curve with a large enough effect; inconclusive = small, poorly fitted or top-dose-only effect, or effect the other way; inactive = no such curve, though single readings can be large or run the other way.

assay: Quantitative High-Throughput drug screen in 47 multiple myeloma cell lines against the NCATS MIPE library collection: U266_ATCC cell viability assay (AID 1919864); conditions: U266 myeloma viability, CellTiter-Glo ATP luminescence, 48 h; series mostly up to 45.8 µM; note: nearly all actives have a fitted effect of over 35% in size
Excerpt: PI: Beverly A. Mock Ph.D.
Laboratory of Cancer Biology and Genetics,
Center for Cancer Research, National Cancer Institute,
National Institute of Health, Bethesda, Maryland
Drug resistance and disease progression are common in multiple myeloma (MM) patients, underscoring the need for new therapeutic combinations. […] We hypothesized that effective combinations would reduce MYC expression and enhance p16 activity. […] These preclinical data identify potentially useful drug combinations for evaluation in drug-resistant MM and reveal potential mechanisms of combined drug sensitivity.
Described herein is the primary MIPE qHTS used to cherrypick compounds. Validated compounds were then further tested for potential synergistic activiy.
[1] Peat TJ, Gaikwad SM, Dubois W, Gyabaah-Kessie N, Zhang S, Gorjifard S, Phyo Z, Andres M, Hughitt VK, Simpson RM, Miller MA, Girvin AT, Taylor A, Williams D, D'Antonio N, Zhang Y, Rajagopalan A, Flietner E, Wilson K, Zhang X, Shinn P, Klumpp-Thomas C, McKnight C, Itkin Z, Chen L, Kazandijian D, Zhang J, Michalowski AM, Simmons JK, Keats J, Thomas CJ, Mock BA. Drug combinations identified by high-throughput screening promote cell cycle transition and upregulate Smad pathways in myeloma. Cancer Lett. 2023 Aug 1;568:216284. doi: 10.1016/j.canlet.2023.216284. Epub 2023 Jun 24. PMID: 37356470; PMCID: PMC10408729.
SEQUENCE No. (e.g., 1, 2, 3, etc.); […] (e.g., Cells, Incubation, Reagent, etc.); VALUE and DESCRIPTION.
1; Cells; 5 uL; white, solid bottom 1536-well Greiner assay plate.
2; Compounds; 23 nL; Kalypsis pin tool (Wako USA) equipped with a 1536-well pin head to transfer to the assay plates.
3; Incubation; 48 hours; 37C incubation.
4; Reagent;5uL; CellTiter Glo (Promega).
5; Detector; 425V; Luminescence; Viewlux PerkinElmer.
NOTES (numbers refer to Sequence numbers above)
1. The cell-based screening methods employed in this study were like those previously published. Briefly, the corresponding myeloma cell lines were screened in 1,536-well plates with 500 cells, 5-uL per well for inhibition of cell viability (assessed by measuring ATP levels with CellTiterGlo).
2. NCATS MIPE 4.0 library of approved and investigational drugs were added using the Kalypsis pin tool. Wells treated with DMSO only for 100% viability and media only for 0% viability were used as controls.
3. The assay plates were covered and incubated for 48 hours in a 37C, 5% CO2 incubator with controlled humidity.
4. After 48 hours, CellTilter-GloTM luminescent substrate mix (Promega) reagent was added to the assay plate and plates we incubated for 5 min at room temperature.
5. Signal was measured as median relative luminescence units on a ViewLux (PerkinElmer) multiplate reader.
[1] Heske CM, Davis MI, Baumgart JT, Wilson K, Gormally MV, Chen L, Zhang X, Ceribelli M, Duveau DY, Guha R, Ferrer M, Arnaldez FI, Ji J, Tran HL, Zhang Y, Mendoza A, Helman LJ, Thomas CJ. Matrix Screen Identifies Synergistic Combination of PARP Inhibitors and Nicotinamide Phosphoribosyltransferase (NAMPT) Inhibitors in Ewing Sarcoma. Clin Cancer Res. 2017 Dec 1;23(23):7301-7311. doi: 10.1158/1078-0432.CCR-17-1121. Epub 2017 Sep 12. PMID: 28899971; PMCID: PMC6636827.
Potency is the fitted concentration of half-maximal effect.

Compound | Potency
COc1c2occc2cc2ccc(=O)oc12 | inactive
Oc1ccc(OCc2ccccc2)cc1 | inactive
Cc1cc(=O)c2c(O)c3c(O)cc(=O)c4c3c3c(cc(O)c1c23)C(C)(C)C=4O | 26.4 µM (active)
O=C(NOCC1CC1)c1ccc(F)c(F)c1Nc1ccc(I)cc1Cl | 23.5 µM (active)
O=C(CCc1ccc(O)cc1)c1c(O)cc(O)cc1O | inactive
CCCCCCCCOc1ccccc1C(=O)Nc1ccc(C(=O)OCC[N+](C)(CC)CC)cc1 | 20.9 µM (active)
Nc1cc(C(Cl)=C(Cl)Cl)c(S(N)(=O)=O)cc1S(N)(=O)=O | inactive
CNC[C@H](O)c1ccc(O)c(O)c1 | 38.2 µM (active)
CN(C)c1ccc2nc3ccc(=[N+](C)C)cc-3sc2c1 | 8.33 µM (active)
N=C(N=C(N)N)N1CCOCC1 | 18.7 µM (active)
Cc1cc(=O)oc2cc(O)ccc12 | inactive
CN(C)c1ccc(O)c2c1C[C@H]1C[C@H]3[C@H](N(C)C)C(=O)C(C(N)=O)=C(O)[C@@]3(O)C(=O)C1=C2O | 5.9 µM (active)
Cc1cc2c(s1)Nc1ccccc1N=C2N1CCN(C)CC1 | inactive
COCCCN1CCC(NC(=O)c2cc(Cl)c(N)c3c2OCC3)CC1 | inactive
CCN(CCO)CCCC(C)Nc1ccnc2cc(Cl)ccc12 (stereo not given) | inactive
CC(C)c1ccc2c(c1)c(SC(C)(C)C)c(CC(C)(C)C(=O)O)n2Cc1ccc(Cl)cc1 | 20.9 µM (active)
Oc1ccc2ccccc2c1SSc1c(O)ccc2ccccc12 | 20.9 µM (active)
Cc1nc(Nc2ncc(C(=O)Nc3c(C)cccc3Cl)s2)cc(N2CCN(CCO)CC2)n1 | 16.6 µM (active)
NNc1nncc2ccccc12 | inactive
COC(=O)N[C@H](C(=O)N[C@@H](Cc1ccccc1)[C@@H](O)CN(Cc1ccc(-c2ccccn2)cc1)NC(=O)[C@@H](NC(=O)OC)C(C)(C)C)C(C)(C)C | inactive

Compound | Potency
C[C@H](Cc1ccc(O)c(O)c1)[C@@H](C)Cc1ccc(O)c(O)c1 | 16.6 µM (active)
Cc1cccc(-c2[nH]ncc2-c2ccc3ncccc3n2)n1 | inactive
CN(C)CCCC1(c2ccc(F)cc2)OCc2cc(C#N)ccc21 (stereo not given) | 23.5 µM (active)
O=C(c1ccccc1)c1ccc2n1CCC2C(=O)O (stereo not given) | 3.72 µM (active)
CCC1=C(C)CN(C(=O)NCCc2ccc(S(=O)(=O)NC(=O)NC3CCC(C)CC3)cc2)C1=O (stereo not given) | inactive
CC(C)Oc1ccc2c(=O)c(-c3ccccc3)coc2c1 | inactive
CC(C)[N+]1(C)[C@@H]2CC[C@H]1CC(OC(=O)C(CO)c1ccccc1)C2 (stereo not given in full) | inactive
CN1C(C(=O)Nc2ccccn2)=C(O)c2sccc2S1(=O)=O | inactive
O=C(O)c1cccc(-c2noc(-c3ccccc3F)n2)c1 | 18.7 µM (active)
C=CCc1cc(OC)c(O)c(C(=O)NCCO)c1 | inactive
C[Se]CCC(N)C(=O)O (stereo not given) | inactive
COc1ccc(C2(C#N)CCC(C(=O)O)CC2)cc1OC1CCCC1 (stereo not given) | inactive
OC(CN1CCN(c2cccc(Cl)c2)CC1)C(c1ccccc1)c1ccccc1 (stereo not given) | 10.5 µM (active)
COCCCOc1ccnc(CS(=O)c2nc3ccccc3[nH]2)c1C (stereo not given) | inactive
CN(c1nccc(=O)[nH]1)C1CCN(c2nc3ccccc3n2Cc2ccc(F)cc2)CC1 | 11.8 µM (active)
O=C1c2c(O)cc(O)cc2OC(c2ccc(O)c(O)c2)C1O (stereo not given) | inactive
C=C(c1ccc(C(=O)O)cc1)c1cc2c(cc1C)C(C)(C)CCC2(C)C | inactive
COC(=O)C1=C(C)NC(C)=C(C(=O)OC(C)C)C1c1cccc2nonc12 (stereo not given) | 3.72 µM (active)
CC(C)C[C@H](NC(=O)[C@H](Cc1ccccc1)NC(=O)c1cnccn1)B(O)O | 0.0093 µM (active)
O=Nc1c(-c2c(O)[nH]c3cc(Br)ccc23)[nH]c2ccccc12 | 16.6 µM (active)
